Pf Dd2 inh: blocks in vitro growth of P. falciparum Dd2; P. falciparum Dd2 growth, SYBR Green, 72 h; Potency, µM (series often up to 28.9 µM), inactives show top-dose activity, negative = inhibition, hits mostly inhibitors; actives 4.3% (n = 120,000); active = well fitted inhibition curve with a large enough effect;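 note: plate controls were DMSO vehicle for no effect and reference drug for full effect; nearly all actives have a fitted effect of over 65% in size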
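Infected erythrocytes (Dd2, 0.3% parasitemia, 2.5% hematocrit final) are added to compound in RPMI-1640/Albumax II medium, grown 72 h at 37C in low oxygen, then lysed with saponin/Triton-X containing SYBR Green and read by fluorescence.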
* marks the source's active call; other numbers are inactive results; i = inactive; [ ] = another dose, or the depositor's remark. Shown is part of a subset that was picked to be rich in hits. Potency is the fitted concentration of half-maximal effect.

SMILES | Pf Dd2 inh
CCN1CCN(c2oc(-c3ccc(COc4ccccc4C)o3)nc2C#N)CC1 | -14%
CN(C)c1cc(=O)c2ccnc(Nc3ccccn3)c2o1 | -20%[44.1 µM]
CCS(=O)(=O)c1ncc(N(Cc2ccccc2)Cc2ccco2)c(C(=O)Nc2ccc(C)c(C)c2)n1 | 5µM*
COCCCNC(=O)C1Cn2cccc2C(=O)N1Cc1ccccc1 (stereo not given) | 21%
OC1CN(Cc2ccccc2)CCN(Cc2ccc3[nH]ccc3c2)C1 (stereo not given) | -19%
COc1ccc(CCNC(=O)c2ccc3c(Cl)c4c(nc3c2)CCCC4)cc1OC | 11µM*
COc1ccc(C(=O)NCCn2ccn3nc(-c4ccc(C)cc4C)cc3c2=O)cc1F | -16%
COCCOC1CCN(C(=O)NCc2ccc(C)cc2)CC1 | -2%
O=C(COc1ccc(F)cc1)N1CCN(c2cc(-c3ccccc3)[nH]n2)CC1 | i
O=c1cc(CCn2cccn2)nc(-c2ccc(CN3CCC[C@@H](O)C3)cc2)[nH]1 | -12%
O=C(Cc1cccc(Cl)c1)N1CCn2c(nn(-c3ccc(F)cc3)c2=O)C1 | -1%
CC1=C[C@@H](CNC(=O)C2CC2)[C@H](C(C)C)C[C@H]1Cc1nc2ccncc2[nH]1 | -19%[44.1 µM]
CCN(CC)CCn1c(=N)n(CCOc2ccccc2Cl)c2ccccc21 | 4.5µM*
Cc1cc(C)n(Cc2c(C(=O)NCC34CCC=C3N(C)C(=O)CC4)noc2C)n1 (stereo not given) | -13%
CCc1noc(-c2nc(Cc3cccc(F)c3)no2)n1 | i
C[S+](=O)([O-])N1CCC(Cn2ccc3c(N4CCOCC4)nc(-c4cccc5[nH]ncc45)cc32)CC1 | i
Cc1nn2c(c1-c1ccnn1C(C)C)N(C(=O)COc1ccccc1C(N)=O)CCC2 | -11%[44.1 µM]
COc1ccccc1CNC(=O)C[C@@H]1CCNC[C@@H]1Cc1cc(CSc2ccccc2)on1 | -17%
COc1ccccc1NC(=O)Cn1cnc2c(nc3n2CCCCC3)c1=O | 29%
COc1ccccc1Cn1cc(C(=O)c2ccc(Cl)cc2)c(=O)c2ccccc21 | i
COCCNC(=O)[C@H]1C[C@H](Oc2cccnc2)CN1S(=O)(=O)c1ccc(OC)cc1 | 23%
CN(C)c1ccc(CN2CCC3(CC2)COc2ccccc2C(=O)N3)cc1 | 1.1µM*
O=C1[C@H]2CN(Cc3ccccc3Cl)C[C@H]2C(=O)N1Cc1ccc2c(c1)OCO2 | -5%
N#Cc1cccc(C(=O)Nc2ccc([C@H]3OCC(=O)N(C4CCOCC4)[C@@H]3CO)cc2)c1 | -24%
Cc1nc([C@@H]2CN(S(=O)(=O)c3ccc4c(c3)CCC4)C[C@H]2C(N)=O)n[nH]1 | -15%
SMILES | Pf Dd2 inh
Cc1cc2cc(-c3c(C)noc3C)nc(NC3CCN(C)CC3)c2o1 | 10µM*
CC(C)NC(=O)NC[C@H]1OC[C@@H](NCc2ncc[nH]2)[C@@H]1O | 10%[44.1 µM]
CN(C)C[C@@H]1CN(S(C)(=O)=O)C[C@H]1NC(=O)C1(C)CCOCC1 | 75%
CCCNC(=O)NCC1c2cc(OC)c(OC)cc2CCN1C(=O)NCC (stereo not given) | -18%
CCOc1ccc(C(=O)Nc2cc3c(cc2N2CCCC2)n(C)c(=O)c(=O)n3C)cc1OCC | -16%
Cn1cc(C(=O)N2CCC(N(C3CCOCC3)S(C)(=O)=O)CC2)cn1 | 143%
CCn1ncc(N2CCCC(CC(=O)NCc3ccccc3OC)C2)cc1=O (stereo not given) | -17%
C[C@H]1[C@@H]2[C@@H](O)C([C@H](C)C(=O)NCc3ccc(F)cc3)CC[C@@]2(C)CC[C@@H]1NC(=O)c1cnccn1 (stereo not given in full) | 8.9µM*
COc1ccccc1CN1CC(C(=O)NCc2ccncc2)C2(CCOCC2)C1 (stereo not given) | -9%
CCc1ccc(NC(=O)CCc2c(C)nc3nc(-c4cc(OC)cc(OC)c4)nn3c2C)cc1 | i
CNC(=O)[C@H]1CN(Cc2ccccc2)C[C@H]1C(=O)O | i
COCCCNC(=O)c1ccc(Cn2c(SCc3cccc(C)c3)nc3cccnc32)cc1 | i
Cc1cc(C)cc(NC(=O)c2cnn(-c3ccc(C)c(C)c3)c2C2CCNCC2)c1 | 4µM*
CCOc1ccc(NC(=O)c2ccc(F)c(S(=O)(=O)N(CC)Cc3ccccc3)c2)cc1 | 13%
CCOC(=O)C1(Cc2ccccc2F)CCCN(C(=O)c2ccc(OC)nc2OC)C1 (stereo not given) | i
COc1cccc(-c2ncc3c(n2)OCCN(Cc2ccc(F)cc2F)C3=O)c1F | 10µM*
CCN(CC1CCCO1)C(=O)c1ccccc1OC1CCN(C(=O)c2cccnc2)CC1 (stereo not given) | -22%
COCC(=O)Nc1ccc([C@H]2OCC(=O)N(Cc3scnc3C)[C@@H]2CO)cc1 | 6%[44.1 µM]
COc1ccc(-c2cn3c(n2)sc2cc(C(=O)NC4CCCCCC4)ccc23)cc1 | i
Cc1ccc(C(=O)Nc2ccc(F)cc2)cc1S(=O)(=O)N1CCCCCC1 | -37%
COCc1nc(C2CCN(C(=O)c3ccnn3C)C2)no1 (stereo not given) | -3%
Cc1cc(C)cc(NC(=O)C2CCN(C(=O)c3cnn(-c4ccccc4)c3-n3cccc3)CC2)c1 | 10%
COc1ccccc1C(=O)N1CCc2[nH]nc(C(=O)NCCCc3ccccc3)c2C1 | i
COCc1cc(C[C@@H]2CC[C@H](O)[C@@H](CNC3CCN(C(C)=O)CC3)O2)no1 | -5%[44.1 µM]
CC(C)NC(=O)c1nc(-c2cccc(C(F)(F)F)c2)c2cnccn12 | 1.8µM*
SMILES | Pf Dd2 inh
Cc1ccc(C)c(NC(=O)Cn2c(=O)n(Cc3ccc4c(c3)OCO4)c(=O)c3ccc(C(=O)NC4CCCCC4)cc32)c1 | i
COc1ccc(CNC(=O)N2CCC3(CC2)CC(Cc2nc(C4CC4)no2)CCO3)cc1 (stereo not given) | -10%
Cc1ccccc1OCC(=O)N1C[C@@H](CN2CCCCC2)[C@@H](CO)C1 | i
Cc1cnc(C(=O)NC2C[C@H]3CC[C@@H](C2)N3C(=O)Nc2cccc(C(F)(F)F)c2)cn1 (stereo not given in full) | -9%
Cc1ccc(Cn2c(C3CCN(C(=O)c4cccs4)CC3)n[nH]c2=O)cc1 | 6%
COC(=O)[C@H](CC1CCCCC1)NC(=O)[C@@H]1CN(C(=O)c2cccnc2)CCN1S(C)(=O)=O | -7%
CCOC(=O)N1CCC(NC(=O)c2ccc3c(c2)N(Cc2cc(C)ccc2C)C(=O)c2ccccc2S3(=O)=O)CC1 | 11µM*
O=C(CN1CCCC(c2ccccc2)(c2ccccc2)C1)N1CCOCC1 | -14%
CCC(=O)N1CCc2c(C(=O)NCCOC)cccc21 | -10%
CCOC(=O)C1=C(C)N=C2SC=C(CC(=O)NCc3ccco3)N2C1c1ccccc1F (stereo not given) | -18%
Cc1ccc(C2Cn3nnc(C(=O)N4CCN(C(=O)c5ccc(F)cc5)CC4)c3CO2)cc1 (stereo not given) | 0%
COc1ccccc1CN1CCC2(CC1)OC(=O)N(Cc1ccc(NC(C)=O)cc1)C2(C)c1ccccc1 (stereo not given) | 13µM*
O=C1NC2(CCN(Cc3ccc(F)cc3)C2)Oc2ccccc21 (stereo not given) | 11µM*
CC1CCC2(CC1)NC(=O)N(CC(=O)Nc1ccc(Br)cc1F)C2=O (stereo not given) | 49%

Assay outcomes (PubChem)
